This is a sample that favours compounds with a hit; in the whole collection about 6% have one here.
D3 ag – D3 dopamine receptor (human) agonism | D3R DiscoveRx beta-arrestin cells, luminescence, 90 min | max activation, % | hit rate 0.58% among 410,000 | AID 652048; in the data active = max activation above about 30%; note: 0% is about no effect
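Agonist mode: compounds and dopamine controls were applied to plated cells for 90 min at 37 degrees C after an overnight attachment at 1500 cells/well. Luminescent read-out followed 30 - 60 minutes at room temperature with DiscoveRx detection reagent.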
D3 antag – blocks the human D3 dopamine receptor. D3R cells, DiscoveRx beta-arrestin luminescence, antagonist mode; active compounds read low. max response, negative = inhibition, %. hit rate 2.5% among 360,000; in the data active = max response below about -50%; note: % is set by controls: 0 for no effect and ±100 for the full control effect
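Cells expressing the human receptor were seeded at 1500 cells/well, incubated overnight at 37 degrees C in 5% CO2, then exposed to library compounds with dopamine controls for 90 minutes at 37 degrees C before luminescent detection.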
D1 ag – human D1 receptor agonism. HEK293 T-REx D1 cells, calcium flux, agonist mode. activation, % at 2 µM. hit rate 1% among 360,000; in the data active = activation above about 30%; note: 0% is about no effect
Target sequence (P21728 whole entry, looked up): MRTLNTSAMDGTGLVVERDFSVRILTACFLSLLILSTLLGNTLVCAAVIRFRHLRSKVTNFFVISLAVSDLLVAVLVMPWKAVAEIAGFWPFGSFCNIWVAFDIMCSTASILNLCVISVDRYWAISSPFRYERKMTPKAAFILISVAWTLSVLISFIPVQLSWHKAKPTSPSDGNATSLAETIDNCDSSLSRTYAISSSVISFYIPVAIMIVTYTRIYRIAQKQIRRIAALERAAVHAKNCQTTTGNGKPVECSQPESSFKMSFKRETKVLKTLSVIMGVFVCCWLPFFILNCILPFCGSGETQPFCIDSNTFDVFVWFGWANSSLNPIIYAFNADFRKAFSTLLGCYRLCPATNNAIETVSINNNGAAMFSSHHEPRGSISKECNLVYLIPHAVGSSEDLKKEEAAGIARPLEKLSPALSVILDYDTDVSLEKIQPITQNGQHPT
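Agonism was scored from calcium flux recorded over 180 s (1 read/s) after pintool compound addition, following a 10-cycle baseline. Cells were inducible force-coupled HEK293 TREx D1, plated overnight at 30 C and loaded with no-wash calcium dye.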
D1 PAM – potentiators of human D1 dopamine receptor | HEK293 TREx D1 cells, calcium flux, dopamine EC20 potentiation | potentiation, % at 10 µM | hit rate 0.036% among 360,000 | AID 504651; in the data active = potentiation above about 30%; note: 0% is about no effect
D1 antagonist – antagonists of human D1 dopamine receptor | HEK293 TREx D1 cells, calcium flux, dopamine EC80; active compounds read low | activity change, negative = inhibition, % at 10 µM | hit rate 3.2% among 360,000; in the data active = activity change below about -30%; note: % is set by controls: 0 for no effect and ±100 for the full control effect
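Cells carrying a force-coupled, tetracycline-inducible human D1 receptor report calcium flux. Each well gets a 10 s baseline, compound with 180 s monitoring, then an EC80 dopamine stimulus with a second 180 s kinetic read.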
Numbers without * were called inactive.

How did Cc1ccc(CN2CCN(Cc3cnn(-c4ccc(F)cc4)c3)CC2CCO)o1 (stereo not drawn) do in these assays?
D3 ag: -16; D3 antag: inconclusive; D1 ag: 1; D1 PAM: 0; D1 antagonist: -2

Results for COc1ccc(CN(C(=O)Cc2c[nH]c3ccccc23)C(C(=O)NC2CCCCC2)c2ccc(C)o2)cc1 (stereo not drawn) ?
D3 ag: 0; D3 antag: 31; D1 ag: 3; D1 PAM: -3; D1 antagonist: -18

What do the screens show for `Cc1nn(C)c2c1c(C(F)(F)F)cc(=O)n2CC(=O)N1CCCCC1C` (stereo not drawn)?
D3 ag: 2; D1 ag: 1; D1 PAM: -3; D1 antagonist: -26

Results for O=c1[nH][nH]c(C(F)(F)F)c1C=Nc1ccccc1 ?
D3 ag: -4; D3 antag: -54*; D1 ag: 1; D1 PAM: -9; D1 antagonist: -4

How did Cn1c(-c2cccc(Br)c2)cnc1NCc1ccccc1O do in these assays?
D3 ag: -12; D3 antag: -25; D1 ag: 4; D1 PAM: -5; D1 antagonist: -35*

How did O=C(C(=O)N1CCC(c2ccccc2)CC1)c1cccc([N+](=O)[O-])c1 do in these assays?
D3 ag: -2; D3 antag: -14

What do the screens show for `COc1cc(OC)c2ccc(=O)oc2c1C(CCN1CCCC(C)C1)c1ccc(N(C)C)cc1` (stereo not drawn)?
D3 ag: -62; D3 antag: -60*; D1 ag: 2; D1 PAM: -6; D1 antagonist: 21

How did O=C1c2ccccc2C(=O)N1CCCc1cn(C[C@H]2CC[C@@H]([C@@H]3CC[C@H](Cn4cc(CCCN5C(=O)c6ccccc6C5=O)nn4)O3)O2)nn1 do in these assays?
D3 ag: 12; D3 antag: 8; D1 ag: 2; D1 PAM: -1; D1 antagonist: 1

What do the screens show for `CCOc1ccccc1CNC(=O)Cn1nc(N2CCN(c3ccccc3)CC2)ccc1=O`?
D3 ag: 7; D1 ag: 2; D1 PAM: 0; D1 antagonist: -14

Results for O=C(CN1CCN(c2ccccc2O)CC1)Nc1ccc2c(c1)CCC2 ?
D3 ag: -12; D3 antag: -72*; D1 ag: 1; D1 PAM: 6; D1 antagonist: 7

How did Cc1cc2nc3ccc(=[N+](C)C)cc-3sc2cc1N do in these assays?
D3 ag: -16; D3 antag: -54*; D1 ag: 4; D1 PAM: -4; D1 antagonist: -12

What do the screens show for `Cc1sc2ncnc(NCC(c3ccco3)N(C)C)c2c1C` (stereo not drawn)?
D3 ag: -5; D3 antag: -13; D1 ag: 10; D1 PAM: -6; D1 antagonist: -35*

What do the screens show for `CCOC(=O)c1c(C)[nH]c(C(=O)CN(C)CC(=O)Nc2ccccc2Cl)c1C`?
D3 ag: -1; D3 antag: -30; D1 ag: 5; D1 PAM: -11; D1 antagonist: -41*

Results for COc1ccc2cc3cc(C(=O)NCCN4CCc5ccccc5C4)sc3nc2c1 ?
D3 ag: -28; D3 antag: -93*; D1 ag: 3; D1 PAM: 10; D1 antagonist: 12

What do the screens show for `COc1cc(CNC(=O)c2sc3ncccc3c2-n2cccc2)cc(OC)c1OC`?
D3 ag: 2; D1 ag: 11; D1 PAM: -4; D1 antagonist: -17

How did COc1ccc(NC(=O)CN(C)C(=O)C2=COCCO2)cc1 do in these assays?
D3 ag: 1; D3 antag: -59*; D1 ag: 2; D1 PAM: 2; D1 antagonist: 4

What do the screens show for `O=C(NN=Cc1cc([N+](=O)[O-])ccc1O)c1cccc2ccccc12`?
D3 ag: 1; D3 antag: -24

Results for Clc1ccccc1CN1CCN(c2ncccn2)CC1 ?
D3 ag: 21; D3 antag: -4; D1 ag: -3; D1 PAM: -1; D1 antagonist: 4

What do the screens show for `CCOc1cc(C(=O)NCc2ccc3c(c2)CCN3C(=O)CC)cc(OCC)c1OCC`?
D3 ag: -17; D1 ag: 3; D1 PAM: -1; D1 antagonist: -13

Results for Cc1ccc(-n2c(C)nn(-c3ncc(C(F)(F)F)cc3Cl)c2=O)cc1 ?
D3 ag: 4; D3 antag: -6; D1 ag: 0; D1 PAM: -5; D1 antagonist: -47*

How did COC(=O)C1=CN(c2ccc(F)cc2)C(N)=C(C#N)C1c1ccc(-c2ccccc2)cc1 (stereo not drawn) do in these assays?
D3 ag: -10; D3 antag: inconclusive
